# High-throughput results (PubChem BioAssay)
# POLH inh: DNA polymerase eta (human) inhibition; 390,000 tested, 1.2% active; recombinant Pol eta, fluorescent DNA replication assay; Q9Y253; Potency, µM (series often up to 114 µM), for inactives: at the top dose activity change, negative = inhibition, usual class: inhibitors; AID 588591; also: % is scaled to controls: 0 for no effect and ±100 for the full control effect
#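 Fluorescent replication assay: 50 nM final substrate added after a 15 min room-temperature compound preincubation with 10 nM enzyme. Signal taken at 0 min and again at 10 min.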
# POLI inh: blocks human DNA polymerase iota activity. Q9UNA4. Pol iota fluorescent replication assay, 10 min. Potency, µM (titrated, usually from 115 µM), without a hit: at the top dose activity, negative = inhibition, usual class: inhibitors. 390,000 tested, 1% active. AID 588590
#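 Pol iota at 10 nM preincubated 15 min with compounds at room temperature; reaction started with fluorescent substrate, 50 nM final. Fluorescence read kinetically at 0 and 10 min; buffer-only wells as negative control.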
# WRN inhibitor: blocks human WRN helicase; 360,000 tested, 0.46% active; Potency, µM (highest dose often 114 µM), for inactives: at the top dose activity change, negative = inhibition, usual class: inhibitors; WRN helicase unwinding, fluorescent forked duplex, kinetic; AID 651768; Q14191; also: % is scaled to controls: 0 for no effect and ±100 for the full control effect; nearly all actives have a fitted effect of over 55% in size
#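 Kinetic fluorescence helicase assay: unwinding of a quenched forked DNA duplex (100 nM final) with 2 mM ATP final raises red fluorescence (525/598 nm). Compounds sat 15 min at room temperature with 20 nM WRN beforehand.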
# POLB inh: blocks human DNA polymerase beta activity. Potency, µM (series often up to 114 µM), inactives show at the top dose activity change, negative = inhibition, most hits filed as inhibitors. 340,000 tested, 1.3% active. Pol beta primer extension/strand displacement, fluorescence kinetic; also: % is scaled to controls: 0 for no effect and ±100 for the full control effect
#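 Pol beta (10 nM) and compounds were preincubated 15 min at room temperature, then 50 nM substrate (final) started primer extension/strand displacement. Reads were taken at 0 and 10 min; concentration-response data were fitted to a four-parameter Hill equation.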
# Pol kappa inh: inhibitors of human DNA polymerase kappa; Potency, µM (top dose mostly 107 µM), inactives show top-dose activity, negative = inhibition, actives largely listed as inhibitors; Q9UBT6; purified Pol kappa, fluorescent DNA synthesis assay, 10 min; AID 588579; 400,000 tested, 0.53% active; also: % is scaled to controls: 0 for no effect and ±100 for the full control effect
# Target sequence (Q9UBT6 whole entry, looked up): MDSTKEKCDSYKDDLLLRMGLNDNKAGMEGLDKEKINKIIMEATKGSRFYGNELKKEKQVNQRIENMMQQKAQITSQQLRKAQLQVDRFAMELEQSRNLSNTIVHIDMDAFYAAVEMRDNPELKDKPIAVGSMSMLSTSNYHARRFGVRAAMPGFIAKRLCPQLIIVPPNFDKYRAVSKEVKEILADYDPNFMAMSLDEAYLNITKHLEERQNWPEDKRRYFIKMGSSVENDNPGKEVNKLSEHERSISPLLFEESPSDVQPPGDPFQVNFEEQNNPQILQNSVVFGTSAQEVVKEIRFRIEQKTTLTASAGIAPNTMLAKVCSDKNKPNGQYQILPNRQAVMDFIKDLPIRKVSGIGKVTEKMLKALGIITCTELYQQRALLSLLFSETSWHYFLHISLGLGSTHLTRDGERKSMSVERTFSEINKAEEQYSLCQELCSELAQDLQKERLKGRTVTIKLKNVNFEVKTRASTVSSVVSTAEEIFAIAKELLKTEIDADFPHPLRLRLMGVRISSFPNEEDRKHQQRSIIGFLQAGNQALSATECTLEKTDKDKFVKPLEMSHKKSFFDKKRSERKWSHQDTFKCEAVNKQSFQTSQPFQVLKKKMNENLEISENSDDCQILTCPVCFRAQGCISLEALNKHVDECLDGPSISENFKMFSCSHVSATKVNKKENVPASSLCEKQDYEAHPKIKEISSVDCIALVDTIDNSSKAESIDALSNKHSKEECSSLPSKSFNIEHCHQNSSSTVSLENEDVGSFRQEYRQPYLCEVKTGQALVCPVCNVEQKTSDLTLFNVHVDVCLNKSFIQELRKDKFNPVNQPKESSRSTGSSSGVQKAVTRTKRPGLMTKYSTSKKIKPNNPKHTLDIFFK
#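 Kinetic fluorescence readout at 0 and 10 min followed reaction start with substrate at 50 nM final. Beforehand, enzyme (10 nM Pol kappa) stood 15 min with compound at room temperature; buffer-only wells were negative controls.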
# FEN1 inhibitor: blocks human flap endonuclease 1 | P39748 | Recombinant FEN1 flap cleavage, fluorescence, 15 min | Potency, µM (top dose mostly 114 µM), for the others: at the top dose activity change, negative = inhibition, most hits filed as inhibitors | 390,000 tested, 0.35% active | AID 588795; also: % is scaled to controls: 0 for no effect and ±100 for the full control effect; nearly all actives have a fitted effect of over 65% in size
#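 Nuclease activity of 10 nM FEN1 was measured after 15 min of room-temperature exposure to titrated compounds, by adding 50 nM flap substrate and reading plates at 0 and 15 min.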
# * = called active by the depositor; ? = inconclusive; · = no result shown; [ ] = dose if it differs, or a comment. Sampled rows, rich in hits. Any-hit rate of the full collection: about 2.4%. Calls follow the shape of the dose curve; as a rule, active = well fitted curve in the direction sought with a large enough effect; inconclusive = small, poorly fitted or top-dose-only effect, or another doubt; inactive = no such curve, though single readings can be large; an effect the other way counts as inactive or inconclusive. Potency is read from the fitted curve at half-maximal effect.
SMILES,POLH inh,POLI inh,WRN inhibitor,POLB inh,Pol kappa inh,FEN1 inhibitor
O=[N+]([O-])c1c(Nc2ccccc2O)cc(Cl)c2nonc12,45µM*,11µM*,?,18µM*,-2%,-26%
O=S(=O)(Nc1nc2ccccc2nc1NCc1ccco1)c1ccc(Cl)cc1,?,?,-15%,?,-4%,-10%
O=c1oc2ccccc2c2c1C1O[C@](c3ccsc3)(Cc3c1ccc1ccccc31)O2,·,·,·,13µM*,·,·
CCOC(=O)C[n+]1c(C)sc2ccc(OC)cc21,-13%,?,50µM*,21%,1%,-4%
C=C1C=C(C(F)F)n2ncc(C(=O)NCCc3ccc(Cl)cc3)c2N1,·,26%,·,·,8%,3%
CC(C)NC(=O)CC(=O)N/N=C/c1cccs1,-1%,25%,-4%,14µM*,-2%,-3%
CCc1cccc(C)c1Nc1c(-c2ccc(SC)cc2)nc2sccn12,-9%,32%,·,-15%,0%,-15%
CCOC(=O)c1c(NC(=O)C2C3C=CC(C3)C2(C)C(=O)O)sc2c1CCCC2 (stereo not given),20µM*,-31%,-19%[57.1 µM],22µM*,?,-10%
COc1ccc(Nc2nc3[nH]c(=O)cc(O)c3s2)cc1,-19%,84%,-5%,45µM*,6%,4%
COc1ccc(C)cc1NC(=O)C(=O)NCCc1csc(-c2ccc(C)cc2)n1,-17%,25%,·,-3%,-5%[60.1 µM],0%
CCOc1ccc(C(=O)NCc2ccco2)cc1,?,?,-13%[57.1 µM],22µM*,?,-4%
O=C(O)c1cccc(NC2=C(Cl)C(=O)c3ccccc3C2=O)c1,79µM*,?,-11%[11.6 µM],-8%,-88%,-12%
Cc1ccc(S(=O)(=O)SCCCSS(=O)(=O)c2ccc(C)cc2)cc1,-12%,4%,50µM*,·,-9%,4%
O=c1[nH]c(=O)n([C@H]2C[C@@H](O)[C@@H](CO)O2)cc1C=CBr,·,·,·,·,1%[60.1 µM],·
O=C(Cn1ncn2c(cc3ccccc32)c1=O)NCc1ccco1,89µM*,?,-36%[57.1 µM],50µM*,3%[60.1 µM],2%
CC(=O)OC1CCC23CC1(C)CCC2C(C)(C)CC3OC(C)=O (stereo not given),·,·,·,·,-10%[60.1 µM],·
O=S(=O)(c1ccc(F)cc1)N1CCC(n2c(C(F)(F)F)nc3cccnc32)CC1,-12%,13%,·,-1%,-15%,-9%
O=C1C(=O)c2ncccc2-c2cccnc21,·,·,·,·,8.9µM*,·
COc1ccc(NC(=O)CCn2c(-c3ccc(F)cc3)cc(C(C)=O)c2C)c(OC)c1,-20%,28%,·,-5%,-9%[60.1 µM],11%
O=C(O)CCc1ccc(-c2ccc(F)cc2)n1Cc1ccco1,-10%,-15%,-17%,-24%,-12%,-2%
O=C(NCCCCCCNC(=O)ON=C1CCCCC1)ON=C1CCCCC1,·,·,·,·,13%[60.1 µM],·
CC1=NN(c2ccccc2)C(=O)C1=Cc1ccccc1,-2%,·,?,·,·,·
CC1CCN(c2ccc(C(=O)O)cc2N)CC1,18µM*,?,-13%[57.1 µM],?,-17%,-8%
CN(C)c1ccc(/C=C(\C#N)C(=O)Nc2nc3c(s2)CCN(Cc2ccccc2)C3)cc1,?,20µM*,-26%,10%,-3%,?
CCOC(=O)C1=C(CN2CCN(c3ccccc3)CC2)NC(=O)NC1c1ccc(C)cc1 (stereo not given),-9%,?,·,-5%,-6%,13%
SMILES,POLH inh,POLI inh,WRN inhibitor,POLB inh,Pol kappa inh,FEN1 inhibitor
CCOC(=O)c1ccc(NS(=O)(=O)c2ccc(SC)cc2)cc1,-4%,79µM*,-8%[11.6 µM],-14%,-7%,-17%
Cc1ccc(Cl)cc1NC(=O)Cn1nc2c(cc1=O)CC(C)CC2 (stereo not given),-2%,-6%,·,9%,-4%[60.1 µM],18%
C[C@@H]1NC(=O)c2cc([N+](=O)[O-])cc(I)c2NCCCC[C@@H](C(N)=O)NC(=O)[C@H](CCC(=O)O)NC1=O,22µM*,40µM*,-12%,0%,?,1%
Cc1cc2nc(-c3cccnc3SCC(=O)NC3CC3)[nH]c2cc1C,·,·,·,-17%,·,·
CCOc1cc(Br)cc(C(c2c(C(=O)O)[nH]c3ccccc23)c2c(C(=O)O)[nH]c3ccccc23)c1O,79µM*,-16%,2%[11.6 µM],?,?,?
COc1ncc2nc(C)c(=O)n(C[C@H]3CCCO3)c2n1,·,·,·,·,5%[60.1 µM],·
CCc1cccc(NC(=O)CC(c2ccc(OC)cc2)N2Cc3ccccc3C2=O)c1 (stereo not given),-1%,-7%,·,7%,-6%,-9%
Cn1cc(C(c2ccccc2OCC(=O)O)c2cn(C)c3ccccc23)c2ccccc21,1%,82%,79µM*,-3%,-13%,-11%
COc1cc(O)c2c(c1)oc(=O)c1c3cc(O)c(O)cc3oc21,·,·,·,·,0.75µM*,·
O=C(c1cccc2ccccc12)N1CCCCC1,-8%,7%,12%,38%,2%,6%
CCOC(=O)C(CCc1ccccc1)NC(C)C(=O)N1Cc2cc(OC)c(OC)cc2CC1C(=O)O (stereo not given),·,·,·,·,16%[60.1 µM],·
O=C(Nc1cccc(F)c1)N1CC2(CCN(C(=O)c3cccc(F)c3)CC2)C1,·,·,·,·,3%[60.1 µM],·
CCOC(=O)C1=C(CC)OC(N)=C(C#N)C1c1cccs1 (stereo not given),-4%,2%,-6%,-17%,-15%[60.1 µM],-4%
O=C1c2ccccc2C(=O)N1CCCC[C@]12Cc3ccccc3C(O1)c1c(c3ccccc3oc1=O)O2,·,·,·,-13%[22.9 µM],·,·
CN(CC(=O)Nc1ccc(F)c(F)c1F)C(=O)/C=C/c1ccco1,?,50µM*,-16%,·,-38%,2%
